# Laboratory results reported in the supplement of paper PMC10849652.
# The full data set covers some 7,900 targets. This sample favours those with a hit. About 0.6% of all pairs of compound and target were hits. A number with no mark means an inactive call.
# What was measured:
# Test in all cases: log2 fold change, soluble protein after heating vs DMSO (PISA); higher = thermal stabilisation; K562 cells, 10 uM, 30 min; active = over 0.2 and 3.5 SD of the protein, either way, in both replicates (recomputed)
# bafetinib = compound: Cc1ccc(NC(=O)c2ccc(CN3CC[C@H](N(C)C)C3)c(C(F)(F)F)c2)cc1Nc1nccc(-c2cncnc2)n1 [bafetinib]
# How it was run: (§1)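 K562 cells at 2×10^6 cells/mL were exposed to 10 μM compound for 30 min, then aliquots were heated for 3 min across 48°C-58°C, pooled, and extracted in PBS containing 0.5% NP-40 at 4°C. The supernatant after 21,000xg for 90 min was taken as soluble protein and measured by TMTpro 16plex LC-MS/MS with channel sums equalised. Thermal stability is reported relative to control samples, with values from duplicates. Fold changes are given on a log2 scale.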
# [1] = compound: Cc1cccc(CC(=O)N2CCc3c2ccc(-c2cn(C)c4ncnc(N)c24)c3F)n1
# How it was run: as §1
# nilotinib = compound: Cc1cn(-c2cc(NC(=O)c3ccc(C)c(Nc4nccc(-c5cccnc5)n4)c3)cc(C(F)(F)F)c2)cn1 [nilotinib]
# How it was run: as §1
# [2] = compound: Cc1nc(Nc2n[nH]c3c2CN(C(=O)N[C@H](CN(C)C)c2ccccc2)C3(C)C)c2sccc2n1
# How it was run: as §1
# dasatinib = compound: Cc1nc(Nc2ncc(C(=O)Nc3c(C)cccc3Cl)s2)cc(N2CCN(CCO)CC2)n1 [dasatinib]
# How it was run: as §1
# [3] = compound: Cc1ncc(-c2ccnc(Nc3ccc(S(C)(=O)=O)cc3)n2)n1C(C)C
# How it was run: as §1
# [4] = compound: Cn1cc(-c2ccc3c(c2)CCN3C(=O)Cc2cccc(C(F)(F)F)c2)c2c(N)ncnc21
# How it was run: as §1
# [5] = compound: Cn1cc(-c2ccc3nnc(C(F)(F)c4ccc5ncccc5c4)n3n2)cn1
# How it was run: as §1
# tipifarnib = compound: Cn1cncc1[C@@](N)(c1ccc(Cl)cc1)c1ccc2c(c1)c(-c1cccc(Cl)c1)cc(=O)n2C [tipifarnib]
# How it was run: as §1
# mubritinib = compound: FC(F)(F)c1ccc(/C=C/c2nc(COc3ccc(CCCCn4ccnn4)cc3)co2)cc1 [mubritinib]
# How it was run: as §1
# UniProt Q96G97, sequence (Q96G97 whole entry, looked up): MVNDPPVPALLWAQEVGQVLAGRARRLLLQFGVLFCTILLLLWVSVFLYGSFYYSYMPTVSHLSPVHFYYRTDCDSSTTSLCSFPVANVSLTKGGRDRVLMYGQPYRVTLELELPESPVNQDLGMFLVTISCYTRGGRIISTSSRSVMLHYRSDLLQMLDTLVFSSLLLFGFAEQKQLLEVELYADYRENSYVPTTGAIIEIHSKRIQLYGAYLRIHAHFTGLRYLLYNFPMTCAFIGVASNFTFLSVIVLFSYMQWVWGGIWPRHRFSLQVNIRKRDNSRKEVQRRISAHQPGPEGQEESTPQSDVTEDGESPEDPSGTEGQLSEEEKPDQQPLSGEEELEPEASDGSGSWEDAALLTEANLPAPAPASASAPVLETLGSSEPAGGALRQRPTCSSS
# UniProt Q8N5I2, sequence (Q8N5I2 whole entry, looked up): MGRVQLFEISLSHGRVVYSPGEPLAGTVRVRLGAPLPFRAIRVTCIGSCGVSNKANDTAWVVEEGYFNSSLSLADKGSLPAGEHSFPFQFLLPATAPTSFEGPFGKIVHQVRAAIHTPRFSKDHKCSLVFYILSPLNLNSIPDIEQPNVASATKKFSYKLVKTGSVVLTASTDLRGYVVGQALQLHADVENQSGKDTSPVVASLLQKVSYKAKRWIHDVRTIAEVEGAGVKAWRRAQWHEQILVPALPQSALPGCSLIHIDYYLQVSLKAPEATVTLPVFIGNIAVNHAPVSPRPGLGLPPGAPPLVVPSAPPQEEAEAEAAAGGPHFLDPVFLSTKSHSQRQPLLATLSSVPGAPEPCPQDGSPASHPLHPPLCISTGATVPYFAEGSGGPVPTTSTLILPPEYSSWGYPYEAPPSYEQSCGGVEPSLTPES
# UniProt O94973, sequence (O94973 whole entry, looked up): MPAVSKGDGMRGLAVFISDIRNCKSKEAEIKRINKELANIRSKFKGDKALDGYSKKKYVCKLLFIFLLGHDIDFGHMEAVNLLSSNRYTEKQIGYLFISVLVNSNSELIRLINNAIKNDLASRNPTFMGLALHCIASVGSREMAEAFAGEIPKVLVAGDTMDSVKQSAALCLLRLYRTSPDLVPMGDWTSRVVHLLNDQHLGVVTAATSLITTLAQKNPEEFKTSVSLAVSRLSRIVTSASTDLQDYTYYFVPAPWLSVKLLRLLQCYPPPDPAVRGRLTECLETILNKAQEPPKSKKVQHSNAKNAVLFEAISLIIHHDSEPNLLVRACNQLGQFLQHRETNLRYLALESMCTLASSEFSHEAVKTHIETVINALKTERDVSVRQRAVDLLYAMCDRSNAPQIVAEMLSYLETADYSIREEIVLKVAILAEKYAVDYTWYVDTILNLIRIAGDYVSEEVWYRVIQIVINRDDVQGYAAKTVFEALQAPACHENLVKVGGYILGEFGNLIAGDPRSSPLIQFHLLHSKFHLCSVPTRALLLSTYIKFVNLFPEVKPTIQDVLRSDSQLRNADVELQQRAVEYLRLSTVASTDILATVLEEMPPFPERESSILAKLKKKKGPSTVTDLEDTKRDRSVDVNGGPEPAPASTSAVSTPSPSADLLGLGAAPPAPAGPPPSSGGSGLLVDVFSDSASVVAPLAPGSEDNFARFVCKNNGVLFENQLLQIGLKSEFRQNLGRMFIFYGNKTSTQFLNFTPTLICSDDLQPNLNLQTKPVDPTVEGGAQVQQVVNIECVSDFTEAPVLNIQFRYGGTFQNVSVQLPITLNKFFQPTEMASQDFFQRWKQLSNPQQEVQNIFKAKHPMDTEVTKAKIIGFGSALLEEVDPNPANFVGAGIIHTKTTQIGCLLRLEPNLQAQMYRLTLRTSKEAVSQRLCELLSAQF
# UniProt P30043, sequence (P30043 whole entry, looked up): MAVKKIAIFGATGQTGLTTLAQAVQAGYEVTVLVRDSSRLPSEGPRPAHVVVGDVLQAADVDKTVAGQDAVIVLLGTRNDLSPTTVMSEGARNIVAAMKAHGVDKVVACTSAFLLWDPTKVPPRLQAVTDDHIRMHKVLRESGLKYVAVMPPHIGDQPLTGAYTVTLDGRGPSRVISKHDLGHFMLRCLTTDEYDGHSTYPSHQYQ
# UniProt P15291, sequence (P15291 whole entry, looked up): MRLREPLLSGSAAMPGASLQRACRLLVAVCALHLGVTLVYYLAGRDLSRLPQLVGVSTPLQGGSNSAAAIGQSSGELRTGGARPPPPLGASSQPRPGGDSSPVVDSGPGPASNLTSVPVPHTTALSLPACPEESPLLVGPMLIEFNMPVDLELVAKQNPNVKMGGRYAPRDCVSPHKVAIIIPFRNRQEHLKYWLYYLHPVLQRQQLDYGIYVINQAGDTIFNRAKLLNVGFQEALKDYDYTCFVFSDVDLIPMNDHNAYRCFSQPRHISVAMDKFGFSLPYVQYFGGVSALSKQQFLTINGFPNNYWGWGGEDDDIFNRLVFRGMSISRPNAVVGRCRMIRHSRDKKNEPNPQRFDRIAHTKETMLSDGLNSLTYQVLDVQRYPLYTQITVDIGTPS
# UniProt P54709, sequence (P54709 whole entry, looked up): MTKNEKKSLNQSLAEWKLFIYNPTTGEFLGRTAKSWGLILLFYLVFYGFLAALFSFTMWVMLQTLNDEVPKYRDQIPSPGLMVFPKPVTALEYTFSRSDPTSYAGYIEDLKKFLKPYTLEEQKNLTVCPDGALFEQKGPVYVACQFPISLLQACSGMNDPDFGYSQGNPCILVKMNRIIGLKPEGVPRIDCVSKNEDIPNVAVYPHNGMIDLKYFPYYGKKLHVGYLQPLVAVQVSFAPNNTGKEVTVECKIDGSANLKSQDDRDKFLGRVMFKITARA
# UniProt Q5JTZ9, sequence (Q5JTZ9 whole entry, looked up): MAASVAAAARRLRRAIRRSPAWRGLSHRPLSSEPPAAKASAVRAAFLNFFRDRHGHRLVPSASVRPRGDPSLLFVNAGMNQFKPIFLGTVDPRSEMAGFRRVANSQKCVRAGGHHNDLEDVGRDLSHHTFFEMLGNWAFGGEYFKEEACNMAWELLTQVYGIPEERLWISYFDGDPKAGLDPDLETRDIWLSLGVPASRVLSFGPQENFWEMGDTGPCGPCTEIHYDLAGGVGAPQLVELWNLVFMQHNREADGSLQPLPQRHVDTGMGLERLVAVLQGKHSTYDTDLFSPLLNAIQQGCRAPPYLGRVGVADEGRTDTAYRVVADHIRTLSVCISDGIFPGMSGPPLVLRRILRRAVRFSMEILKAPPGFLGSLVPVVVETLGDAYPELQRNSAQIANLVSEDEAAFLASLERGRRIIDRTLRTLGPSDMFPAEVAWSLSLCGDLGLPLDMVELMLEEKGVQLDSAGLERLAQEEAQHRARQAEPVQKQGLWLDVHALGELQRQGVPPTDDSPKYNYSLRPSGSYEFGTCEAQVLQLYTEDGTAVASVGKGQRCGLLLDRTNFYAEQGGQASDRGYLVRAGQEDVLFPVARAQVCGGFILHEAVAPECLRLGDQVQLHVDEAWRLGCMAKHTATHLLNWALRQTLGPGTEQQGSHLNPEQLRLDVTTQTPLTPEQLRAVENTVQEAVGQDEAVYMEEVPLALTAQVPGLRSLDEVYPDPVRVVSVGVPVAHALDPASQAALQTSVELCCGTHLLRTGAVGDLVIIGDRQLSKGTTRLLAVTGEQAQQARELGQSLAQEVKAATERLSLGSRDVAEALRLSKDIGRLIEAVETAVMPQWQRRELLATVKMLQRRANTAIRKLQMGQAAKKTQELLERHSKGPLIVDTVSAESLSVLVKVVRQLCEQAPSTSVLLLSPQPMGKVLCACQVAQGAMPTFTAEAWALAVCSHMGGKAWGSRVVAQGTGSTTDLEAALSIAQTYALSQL
# UniProt Q6QNY0, sequence (Q6QNY0 whole entry, looked up): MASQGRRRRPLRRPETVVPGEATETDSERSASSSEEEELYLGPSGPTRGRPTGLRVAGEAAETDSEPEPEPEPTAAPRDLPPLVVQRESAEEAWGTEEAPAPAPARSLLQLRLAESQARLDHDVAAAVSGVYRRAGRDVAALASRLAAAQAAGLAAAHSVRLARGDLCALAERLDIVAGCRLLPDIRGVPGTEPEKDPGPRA
# UniProt Q9H8Y5, sequence (Q9H8Y5 whole entry, looked up): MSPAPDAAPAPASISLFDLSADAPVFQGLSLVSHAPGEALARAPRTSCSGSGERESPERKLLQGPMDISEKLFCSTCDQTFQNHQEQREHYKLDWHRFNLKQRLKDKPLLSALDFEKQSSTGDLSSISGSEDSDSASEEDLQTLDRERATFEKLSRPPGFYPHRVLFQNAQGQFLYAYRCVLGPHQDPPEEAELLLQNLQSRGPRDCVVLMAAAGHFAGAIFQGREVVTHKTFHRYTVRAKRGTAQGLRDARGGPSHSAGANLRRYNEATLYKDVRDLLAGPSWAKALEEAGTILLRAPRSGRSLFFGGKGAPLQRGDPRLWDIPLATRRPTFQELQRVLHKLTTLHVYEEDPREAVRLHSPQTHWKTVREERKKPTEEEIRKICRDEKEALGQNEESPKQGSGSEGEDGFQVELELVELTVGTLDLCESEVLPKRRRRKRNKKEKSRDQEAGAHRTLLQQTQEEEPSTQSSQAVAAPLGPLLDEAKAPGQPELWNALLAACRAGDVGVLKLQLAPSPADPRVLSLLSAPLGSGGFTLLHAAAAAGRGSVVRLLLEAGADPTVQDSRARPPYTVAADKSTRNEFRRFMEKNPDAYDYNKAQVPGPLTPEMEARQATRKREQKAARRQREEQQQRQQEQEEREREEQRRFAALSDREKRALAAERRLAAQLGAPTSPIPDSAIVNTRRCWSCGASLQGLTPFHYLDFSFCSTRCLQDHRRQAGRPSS
# UniProt Q16186, sequence (Q16186 whole entry, looked up): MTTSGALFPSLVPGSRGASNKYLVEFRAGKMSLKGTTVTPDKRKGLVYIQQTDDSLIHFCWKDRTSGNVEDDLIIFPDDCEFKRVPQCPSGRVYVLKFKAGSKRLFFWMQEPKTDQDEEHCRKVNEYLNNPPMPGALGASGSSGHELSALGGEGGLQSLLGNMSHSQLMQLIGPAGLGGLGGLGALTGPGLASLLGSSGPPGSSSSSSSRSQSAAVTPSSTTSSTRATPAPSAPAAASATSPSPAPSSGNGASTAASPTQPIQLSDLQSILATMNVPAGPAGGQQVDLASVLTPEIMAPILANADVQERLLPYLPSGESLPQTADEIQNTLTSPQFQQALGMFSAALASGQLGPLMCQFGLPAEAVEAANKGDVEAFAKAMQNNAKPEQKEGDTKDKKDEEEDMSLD
Target,log2 fold change (bafetinib),log2 fold change [1],log2 fold change (nilotinib),log2 fold change [2],log2 fold change (dasatinib),log2 fold change [3],log2 fold change [4],log2 fold change [5],log2 fold change (tipifarnib),log2 fold change (mubritinib)
BTAF1 (UniProt O14981),-0.158,0.025,-0.004,-0.059,-0.131,0.035,0.04,-0.003,-0.034,-0.022
ADD2 (UniProt P35612),0.012,0.011,0.022,-0.026,-0.033,-0.048,0.029,0.001,0.035,0.011
BCCIP isoform 2 (UniProt Q9P287),0.014,0.021,-0.046,-0.029,-0.071,0.017,-0.064,-0.007,-0.015,-0.023
ARRDC1 (UniProt Q8N5I2),0.014,-0.035,-0.045,0.065,-0.073,0.079,0,-0.087,0.011,-0.112
BLOC1S3 (UniProt Q6QNY0),-0.02,0.006,-0.067,0.031,-0.051,-0.022,0.017,0.078,-0.103,-0.027
ACSF3 (UniProt Q4G176),-0.13,-0.105,0.084,0.135,-0.073,0.022,-0.278,-0.02,0.062,-0.433 (active)
ATP1B3 (UniProt P54709),0,-0.039,0.06,-0.003,0.027,0.021,0,-0.02,0.065,0.043
ARMC8 (UniProt Q8IUR7),0.021,-0.026,-0.036,0.038,-0.082,-0.008,-0.019,-0.112,0.007,-0.053
BMP2K (UniProt Q9NSY1),0.037,-0.107,-0.067,0.534 (active),0,0.34,-0.016,-0.036,0.016,-0.042
B4GALT1 (UniProt P15291),-0.062,0.009,0.066,-0.025,-0.083,0.021,-0.005,0.04,0.153,0.029
AKAP8L (UniProt Q9ULX6),-0.078,-0.039,0.044,-0.02,-0.161,-0.052,-0.036,-0.14,0.039,0.003
ANKRD29 (UniProt Q8N6D5),0.063,-0.027,-0.09,-0.057,-0.002,0.053,0.22,0.133,-0.223,0.083
AGPAT1 (UniProt Q99943),-0.036,0.012,-0.035,0.016,-0.033,-0.063,0.033,-0.006,0.027,0.014
ADRM1 (UniProt Q16186),0.238 (active),0.072,0.028,0.063,-0.036,0.006,-0.061,-0.003,0.01,-0.006
AARS2 (UniProt Q5JTZ9),-0.07,0.011,-0.085,-0.047,-0.184,-0.036,0.052,0.05,-0.063,-0.143
ATP7B (UniProt P35670),-0.009,-0.032,0.006,-0.017,-0.153,0.087,0.015,0.001,0.019,-0.079
ANKZF1 (UniProt Q9H8Y5),0.104,-0.047,-0.151,-0.29,-0.04,0.018,-0.005,-0.126,0.026,-0.074
ATP12A isoform 2 (UniProt P54707),0.026,0.011,0.02,-0.007,0.022,0.007,0.066,0.04,0.016,0.018
BRK1 isoform 2 (UniProt Q8WUW1),-0.043,0.007,0.02,-0.051,0.054,-0.051,0.047,0.186,-0.049,0.002
BLVRB (UniProt P30043),0.014,0.05,0.021,-0.109,-0.064,0.029,0.032,0.074,-0.021,-0.097
ADD1 isoform 3 (UniProt P35611),-0.018,0.068,0.014,-0.02,0.041,-0.093,0.009,0.014,0.015,0.033
ATP6V1F isoform 2 (UniProt Q16864),0,-0.053,0.078,-0.03,0.034,-0.028,0.101,0.132,0.32,0.045
ALDH9A1 isoform 3 (UniProt P49189),-0.003,0.001,0.012,-0.019,0.025,-0.018,0.041,0.001,-0.002,-0.005
AMD1 (UniProt P17707),0.091,-0.141,-0.089,0.001,,-0.037,,-0.071,-0.022,0.056
AP2A2 isoform 2 (UniProt O94973),0.02,0.031,-0.027,0.009,0.062,-0.018,0.006,-0.074,-0.006,0.035
BSCL2 isoform 4 (UniProt Q96G97),-0.225,-0.041,0.101,0.026,-0.14,0.116,0.002,,0.109,0.133
ABCA4 (UniProt P78363),-0.025,-0.149,0.106,0.095,,0.045,0.016,-0.071,,0.154
ATRN (UniProt O75882),-0.006,0.004,0.027,-0.055,-0.047,0,0.097,,0.048,-0.027
ASB6 (UniProt Q9NWX5),-0.039,0.014,-0.066,-0.279,,-0.07,,-0.034,-0.02,0.037
APPL1 (UniProt Q9UKG1),-0.013,-0.092,-0.046,0.161,-0.003,0.002,0.03,-0.001,-0.051,-0.029
